Results: the supplement of paper PMC10849652
Of roughly 8,800 targets only a part is listed; those with a hit were picked by preference. About 0.5% of all pairs of compound and target were hits.

How the values were obtained:
Experiment in all cases: log2 fold change, soluble protein after heating vs DMSO (PISA); higher = thermal stabilisation; K562 lysate, 10 uM; active = over 0.2 and 3.5 SD of the protein, either way, in both replicates (recomputed)
[1] = compound: CC(=O)c1cnc2ccc(-c3cc(Cl)c(O)c(Cl)c3)nc2c1N[C@H]1CC[C@H](CN(C)C)CC1
Outline: (§1)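 To prepare the extract, K562 pellets were dounce-homogenised in PBS pH 7.4 with 1 mM MgCl2, giving crude material at 1 mg/mL protein. This was treated with 10 μM compound for 30 min, then heated in aliquots for 3 min over 48°C-58°C before pooling and addition of NP-40 to 0.5% at 4°C. Centrifugation at 21,000xg for 90 min left soluble protein in the supernatant, which TMTpro 16plex LC-MS/MS quantified with equalised channel sums. Results are log-two fold changes in thermal stability compared with solvent controls, from duplicates.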

ralimetinib = compound: CC(C)(C)Cn1c(N)nc2ccc(-c3[nH]c(C(C)(C)C)nc3-c3ccc(F)cc3)nc21 [ralimetinib]
Outline: as §1

[2] = compound: CC(C)(O)CC(=O)NCCn1ccc2ncnc(Nc3ccc(Oc4cccc(C(F)(F)F)c4)c(Cl)c3)c21
Outline: as §1

[3] = compound: CC(C)C1=C2N=C(C=C(N2N=C1)NCC3=CC=CC=C3)NCCCCCCN
Outline: as §1

[4] = compound: CC1=C(C(CC(=O)N1)C2=CC=C(C=C2)C(F)(F)F)C(=O)NC3=C(C=C4C(=C3)C=NN4)F
Outline: as §1

[5] = compound: CC1=C(C2=C(C=C1)C(=O)C3=CC=CC=C3N2CCCN)C
Outline: as §1

[6] = compound: CC1=C(C=C(C=C1)NC(=O)C2=CC(=CC=C2)C(C)(C)C#N)NC3=CC4=C(C=C3)N=CN(C4=O)C
Outline: as §1

[7] = compound: CC1=C(C=C(C=C1)NC(=O)C2=CC(=CC=C2)N(C)C)NC(=O)C3=CC=C(C=C3)O
Outline: as §1

[8] = compound: CC1=CC=C(C=C1)SC2=C3C=C(SC3=CN=C2)C(=O)N
Outline: as §1

vemurafenib = compound: CCCS(=O)(=O)Nc1ccc(F)c(C(=O)c2c[nH]c3ncc(-c4ccc(Cl)cc4)cc23)c1F [vemurafenib]
Outline: as §1

[9] = compound: CCCS(=O)(=O)Nc1ccc(F)c(C(=O)c2c[nH]c3ncc(Cl)cc23)c1F
Outline: as §1

[10] = compound: CC[C@@H]1C(=O)N(C)c2cnc(Nc3ccc(C(=O)NC4CCN(C)CC4)cc3OC)nc2N1C1CCCC1
Outline: as §1

volasertib = compound: CC[C@@H]1C(=O)N(C)c2cnc(Nc3ccc(C(=O)N[C@H]4CC[C@H](N5CCN(CC6CC6)CC5)CC4)cc3OC)nc2N1C(C)C [volasertib]
Outline: as §1

[11] = compound: CCn1c(C(=O)N(C2CC2)C2CC2)cc2c3c(ncn3C)c(Nc3cc(C)n(C)n3)nc21
Outline: as §1

[12] = compound: CCn1cc(-c2ccnc3[nH]c(-c4cccc(CN(C)C)c4)cc23)c(-c2ccc(NC(=O)N(C)C)cc2)n1
Outline: as §1

[13] = compound: CN1CCC(CNc2ccc3ncc(-c4cccc(OC(F)(F)F)c4)n3n2)CC1
Outline: as §1

saracatinib = compound: CN1CCN(CCOc2cc(OC3CCOCC3)c3c(Nc4c(Cl)ccc5c4OCO5)ncnc3c2)CC1 [saracatinib]
Outline: as §1

sotrastaurin = compound: CN1CCN(c2nc(C3=C(c4c[nH]c5ccccc45)C(=O)NC3=O)c3ccccc3n2)CC1 [sotrastaurin]
Outline: as §1

barasertib = compound: CCN(CCCOc1ccc2c(Nc3cc(CC(=O)Nc4cccc(F)c4)[nH]n3)ncnc2c1)CCOP(=O)(O)O [barasertib]
Outline: as §1

Measured: log2 fold change

DCTN1 isoform 4 (UniProt Q14203)
Sequence of UniProt Q14203 (Q14203 whole entry, looked up): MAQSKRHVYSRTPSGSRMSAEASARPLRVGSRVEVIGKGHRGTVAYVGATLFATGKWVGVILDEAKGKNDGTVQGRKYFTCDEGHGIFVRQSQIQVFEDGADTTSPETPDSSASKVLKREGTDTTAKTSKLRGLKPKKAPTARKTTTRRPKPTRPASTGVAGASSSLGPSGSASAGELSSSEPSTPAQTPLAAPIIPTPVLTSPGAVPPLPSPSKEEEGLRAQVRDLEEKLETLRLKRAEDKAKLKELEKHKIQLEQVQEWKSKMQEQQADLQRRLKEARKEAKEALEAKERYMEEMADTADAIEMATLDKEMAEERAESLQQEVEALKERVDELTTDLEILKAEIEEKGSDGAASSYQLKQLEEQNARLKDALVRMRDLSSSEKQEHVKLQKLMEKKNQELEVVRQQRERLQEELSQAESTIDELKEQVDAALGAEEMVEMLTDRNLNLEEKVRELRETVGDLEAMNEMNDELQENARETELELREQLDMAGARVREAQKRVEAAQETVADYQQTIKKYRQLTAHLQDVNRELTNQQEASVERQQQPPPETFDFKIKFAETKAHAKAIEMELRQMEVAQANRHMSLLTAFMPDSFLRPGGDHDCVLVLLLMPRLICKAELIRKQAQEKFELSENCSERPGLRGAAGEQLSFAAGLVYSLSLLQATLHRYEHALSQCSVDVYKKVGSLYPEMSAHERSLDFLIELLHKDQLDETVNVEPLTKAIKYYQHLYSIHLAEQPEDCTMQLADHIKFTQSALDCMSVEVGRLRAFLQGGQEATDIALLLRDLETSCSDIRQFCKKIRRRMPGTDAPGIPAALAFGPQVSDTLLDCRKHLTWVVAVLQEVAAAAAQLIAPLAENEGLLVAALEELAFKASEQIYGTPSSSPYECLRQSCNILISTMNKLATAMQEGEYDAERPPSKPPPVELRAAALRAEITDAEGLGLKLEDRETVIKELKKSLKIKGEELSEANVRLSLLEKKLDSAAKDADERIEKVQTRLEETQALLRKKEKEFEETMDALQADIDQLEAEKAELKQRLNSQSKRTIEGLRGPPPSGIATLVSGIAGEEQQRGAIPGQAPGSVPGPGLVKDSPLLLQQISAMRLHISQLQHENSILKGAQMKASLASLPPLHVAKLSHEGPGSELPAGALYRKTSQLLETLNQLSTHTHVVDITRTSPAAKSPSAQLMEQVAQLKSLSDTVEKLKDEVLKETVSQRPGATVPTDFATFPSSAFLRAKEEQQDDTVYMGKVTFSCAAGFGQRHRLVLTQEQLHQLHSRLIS
inactive: [1] 0.089 | ralimetinib 0.114 | [2] -0.076 | [3] 0.1 | [4] -0.074 | [5] -0.11 | [6] 0.044 | [7] 0.036 | [8] -0.029 | vemurafenib 0.07 | [9] 0.089 | [10] 0.139 | volasertib -0.019 | [11] -0.28 | [12] 0.34 | [13] 0.121 | saracatinib 0.123 | sotrastaurin -0.027

CLPTM1L (UniProt Q96KA5)
inactive: [1] -0.011 | ralimetinib 0.041 | [2] -0.041 | [3] 0.048 | [4] 0.058 | [5] 0.081 | [6] -0.024 | [7] 0.039 | [8] -0.005 | vemurafenib -0.006 | [9] 0.049 | barasertib 0.079 | [10] 0.067 | volasertib -0.043 | [11] 0.012 | [12] -0.099 | [13] 0.016 | saracatinib 0.049 | sotrastaurin -0.001

DHX32 (UniProt Q7L7V1)
Sequence of UniProt Q7L7V1 (Q7L7V1 whole entry, looked up): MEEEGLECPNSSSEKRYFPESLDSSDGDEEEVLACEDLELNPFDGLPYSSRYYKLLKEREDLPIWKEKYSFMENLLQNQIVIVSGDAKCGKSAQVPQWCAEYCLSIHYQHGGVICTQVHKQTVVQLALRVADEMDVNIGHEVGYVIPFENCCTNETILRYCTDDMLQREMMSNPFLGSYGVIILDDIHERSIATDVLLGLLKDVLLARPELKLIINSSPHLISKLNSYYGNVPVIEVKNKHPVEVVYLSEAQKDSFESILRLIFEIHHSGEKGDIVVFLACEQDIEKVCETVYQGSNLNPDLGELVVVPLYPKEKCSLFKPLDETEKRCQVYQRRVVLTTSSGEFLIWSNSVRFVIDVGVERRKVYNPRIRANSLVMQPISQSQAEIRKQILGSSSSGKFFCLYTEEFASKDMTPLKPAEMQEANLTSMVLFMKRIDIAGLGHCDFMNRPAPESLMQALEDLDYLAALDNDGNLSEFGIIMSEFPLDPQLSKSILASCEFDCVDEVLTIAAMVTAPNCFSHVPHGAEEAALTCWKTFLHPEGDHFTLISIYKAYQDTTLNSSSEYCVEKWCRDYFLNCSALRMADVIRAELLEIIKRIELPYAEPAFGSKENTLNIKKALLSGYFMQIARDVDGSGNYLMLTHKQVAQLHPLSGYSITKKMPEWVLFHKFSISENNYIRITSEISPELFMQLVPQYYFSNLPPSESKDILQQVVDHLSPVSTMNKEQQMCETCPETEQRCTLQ
active: [3] -0.387
inactive: ralimetinib 0.096 | [2] -0.144 | [4] 0.016 | [6] -0.023 | [7] 0.017 | vemurafenib 0.173 | [10] -0.026 | [11] -0.106 | [12] 0.137 | [13] 0.003 | sotrastaurin -0.011

CSNK1A1 isoform 3 (UniProt P48729)
inactive: ralimetinib 0.13 | [2] 0.253 | [5] -0.061 | [7] 0.143 | [11] -0.199 | saracatinib -0.175

DNAJC24 (UniProt Q6P3W2)
inactive: [1] -0.12 | ralimetinib -0.052 | [2] 0.113 | [3] -0.067 | [4] -0.048 | [5] 0.064 | [6] 0.031 | [7] 0.047 | [8] 0.064 | vemurafenib 0.141 | [9] -0.038 | [10] 0.017 | volasertib 0.027 | [11] 0.002 | [12] 0.196 | saracatinib -0.013 | sotrastaurin -0.032
active: [13] -0.309

CLIP1 isoform 2 (UniProt P30622)
Sequence of UniProt P30622 (P30622 whole entry, looked up): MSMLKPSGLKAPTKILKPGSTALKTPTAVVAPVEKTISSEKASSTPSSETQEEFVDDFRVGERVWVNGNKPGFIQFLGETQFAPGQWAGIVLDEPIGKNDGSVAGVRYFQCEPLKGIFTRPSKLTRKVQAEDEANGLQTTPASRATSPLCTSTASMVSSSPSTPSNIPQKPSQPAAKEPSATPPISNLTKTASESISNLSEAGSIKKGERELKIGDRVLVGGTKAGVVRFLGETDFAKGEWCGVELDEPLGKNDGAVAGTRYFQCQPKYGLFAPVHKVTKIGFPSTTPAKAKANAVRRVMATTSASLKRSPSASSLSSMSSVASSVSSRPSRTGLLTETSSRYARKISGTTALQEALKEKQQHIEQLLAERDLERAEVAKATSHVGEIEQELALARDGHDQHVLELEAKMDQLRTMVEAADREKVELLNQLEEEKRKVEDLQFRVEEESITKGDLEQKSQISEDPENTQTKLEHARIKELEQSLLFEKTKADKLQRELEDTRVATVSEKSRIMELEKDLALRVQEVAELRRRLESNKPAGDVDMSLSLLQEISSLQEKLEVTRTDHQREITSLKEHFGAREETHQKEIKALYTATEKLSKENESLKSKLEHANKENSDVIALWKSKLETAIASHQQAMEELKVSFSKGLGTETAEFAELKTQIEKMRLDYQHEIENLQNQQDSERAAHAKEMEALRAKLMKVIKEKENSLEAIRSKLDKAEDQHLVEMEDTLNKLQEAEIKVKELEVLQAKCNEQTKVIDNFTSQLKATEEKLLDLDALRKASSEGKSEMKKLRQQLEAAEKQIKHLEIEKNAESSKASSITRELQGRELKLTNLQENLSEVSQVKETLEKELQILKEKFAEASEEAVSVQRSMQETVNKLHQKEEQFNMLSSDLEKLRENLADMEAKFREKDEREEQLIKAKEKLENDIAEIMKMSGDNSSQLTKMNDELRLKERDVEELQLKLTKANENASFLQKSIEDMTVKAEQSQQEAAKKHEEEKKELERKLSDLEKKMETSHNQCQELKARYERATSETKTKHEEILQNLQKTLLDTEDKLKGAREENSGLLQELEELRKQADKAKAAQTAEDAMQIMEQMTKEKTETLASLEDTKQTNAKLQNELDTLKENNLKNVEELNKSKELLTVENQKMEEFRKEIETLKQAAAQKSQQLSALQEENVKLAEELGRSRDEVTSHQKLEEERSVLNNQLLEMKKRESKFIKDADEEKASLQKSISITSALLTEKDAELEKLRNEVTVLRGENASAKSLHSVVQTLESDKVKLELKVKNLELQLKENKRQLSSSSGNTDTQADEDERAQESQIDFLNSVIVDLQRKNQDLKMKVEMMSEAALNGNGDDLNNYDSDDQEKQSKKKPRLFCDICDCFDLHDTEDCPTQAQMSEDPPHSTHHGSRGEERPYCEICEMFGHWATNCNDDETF
inactive: [1] 0.05 | ralimetinib -0.002 | [2] -0.04 | [3] -0.054 | [4] 0.017 | [5] -0.025 | [6] 0.053 | [7] 0.021 | [8] -0.088 | [9] 0.112 | barasertib -0.083 | [10] 0.073 | volasertib 0.055 | [11] -0.04 | [12] -0.488 | [13] 0.02 | saracatinib 0.028 | sotrastaurin -0.026

CSNK1G3 isoform 4 (UniProt Q9Y6M4)
Sequence of UniProt Q9Y6M4 (Q9Y6M4 whole entry, looked up): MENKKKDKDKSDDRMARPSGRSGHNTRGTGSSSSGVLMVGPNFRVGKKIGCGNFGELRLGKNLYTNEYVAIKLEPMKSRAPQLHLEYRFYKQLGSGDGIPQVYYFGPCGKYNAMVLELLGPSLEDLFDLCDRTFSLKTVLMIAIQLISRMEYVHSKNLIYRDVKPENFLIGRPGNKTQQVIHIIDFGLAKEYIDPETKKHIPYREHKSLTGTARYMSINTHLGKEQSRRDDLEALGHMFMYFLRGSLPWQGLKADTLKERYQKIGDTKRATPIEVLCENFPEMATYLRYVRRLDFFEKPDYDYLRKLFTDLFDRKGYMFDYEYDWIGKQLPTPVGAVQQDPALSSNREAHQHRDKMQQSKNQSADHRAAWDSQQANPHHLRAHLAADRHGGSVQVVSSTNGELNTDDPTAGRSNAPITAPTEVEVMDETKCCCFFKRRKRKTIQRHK
inactive: [1] 0.235 | [8] -0.142 | [9] -0.238 | volasertib 0.111

CLASP2 (UniProt O75122)
inactive: [1] -0.048 | ralimetinib 0.075 | [2] 0.069 | [4] 0.044 | [6] -0.098 | [7] 0.001 | [8] -0.028 | vemurafenib 0.241 | [9] 0.072 | barasertib -0.015 | [10] 0.021 | volasertib -0.052 | [11] -0.098 | [12] -0.077 | [13] 0.073 | sotrastaurin 0.18

CHFR (UniProt Q96EP1)
Sequence of UniProt Q96EP1 (Q96EP1 whole entry, looked up): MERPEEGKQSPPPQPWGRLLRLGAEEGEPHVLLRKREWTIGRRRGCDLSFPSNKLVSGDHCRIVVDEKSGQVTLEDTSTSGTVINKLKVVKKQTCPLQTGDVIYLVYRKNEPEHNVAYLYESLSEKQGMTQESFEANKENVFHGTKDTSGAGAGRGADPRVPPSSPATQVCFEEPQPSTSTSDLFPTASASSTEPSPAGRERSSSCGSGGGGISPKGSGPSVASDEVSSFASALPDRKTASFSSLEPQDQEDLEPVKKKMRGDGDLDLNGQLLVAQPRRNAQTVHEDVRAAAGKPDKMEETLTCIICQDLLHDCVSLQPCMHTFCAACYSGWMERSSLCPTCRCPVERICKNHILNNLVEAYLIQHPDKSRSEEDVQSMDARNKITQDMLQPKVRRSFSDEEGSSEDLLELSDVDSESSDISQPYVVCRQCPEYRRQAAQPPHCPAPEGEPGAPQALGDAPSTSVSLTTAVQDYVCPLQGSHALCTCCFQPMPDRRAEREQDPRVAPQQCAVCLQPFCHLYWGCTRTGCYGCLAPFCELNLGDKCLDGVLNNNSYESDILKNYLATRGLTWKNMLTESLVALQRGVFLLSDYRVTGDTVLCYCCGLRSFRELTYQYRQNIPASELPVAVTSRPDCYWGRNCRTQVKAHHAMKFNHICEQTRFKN
inactive: [1] 0.158 | ralimetinib 0.007 | [2] -0.049 | [3] -0.047 | [4] 0.003 | [5] -0.06 | [6] -0.021 | [7] 0.031 | [8] 0.102 | vemurafenib -0.252 | [9] 0.063 | [10] -0.013 | volasertib 0.043 | [11] 0.052 | saracatinib 0.052 | sotrastaurin 0.033

DAZAP1 (UniProt K7EQ02)
inactive: [4] 0.033

CLP1 (UniProt Q92989)
Sequence of UniProt Q92989 (Q92989 whole entry, looked up): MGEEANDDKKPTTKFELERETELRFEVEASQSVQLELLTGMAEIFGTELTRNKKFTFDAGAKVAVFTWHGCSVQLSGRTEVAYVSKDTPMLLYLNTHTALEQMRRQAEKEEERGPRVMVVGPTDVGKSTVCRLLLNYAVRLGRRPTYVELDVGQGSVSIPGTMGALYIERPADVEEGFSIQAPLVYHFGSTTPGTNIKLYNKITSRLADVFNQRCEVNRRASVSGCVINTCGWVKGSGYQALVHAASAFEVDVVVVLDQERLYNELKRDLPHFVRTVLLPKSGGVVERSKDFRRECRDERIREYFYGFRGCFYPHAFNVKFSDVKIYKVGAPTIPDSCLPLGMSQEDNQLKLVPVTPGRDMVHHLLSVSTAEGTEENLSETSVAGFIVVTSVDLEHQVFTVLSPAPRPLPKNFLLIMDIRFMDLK
inactive: [1] 0.062 | ralimetinib 0.006 | [2] 0.003 | [3] 0.012 | [4] 0.023 | [5] 0.001 | [6] -0.02 | [7] -0.037 | [8] 0.01 | vemurafenib -0.035 | [9] 0 | barasertib 0.03 | [10] -0.045 | volasertib -0.05 | [11] 0.015 | [12] -0.13 | [13] 0.096 | saracatinib 0.115 | sotrastaurin 0.036

CSNK2A1, A0A2R8Y4D6
inactive: [1] 0.172 | [8] -0.292 | [9] 0.107 | volasertib -0.325

CYP2S1 isoform 2 (UniProt Q96SQ9)
inactive: [1] 0.146 | ralimetinib 0.048 | [2] 0 | [3] 0.061 | [5] -0.084 | [6] -0.028 | [7] 0.07 | [8] -0.229 | vemurafenib 0.062 | [9] 0.136 | [10] 0.119 | volasertib 0.038 | [11] 0.063 | saracatinib 0.017 | sotrastaurin 0.081
